Reference: the supplement of paper PMC11417369
In all, about 25,000 sequences were measured (“ln(normalized median fluorescence intensity)”: median about 6.7, highest 2% from about 10 on). For the sample, the highest values were picked, then their nearest neighbours and some sequences at random.

These sequences were tested on PfHDP1 homeodomain (GST-tagged) (assay: gcPBM binding intensity (ln(normalized median fluorescence intensity)); higher = stronger DNA binding).
How it was run: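 Binding intensity is the highest Masliner-normalised natural-log median intensity over replicate spots in either probe orientation. To obtain it, GST-tagged P. falciparum DNA-binding domains made in E. coli were incubated for 1 h on an Agilent 4 × 180k array of primer-extended double-stranded 36-bp intergenic genomic probes plus negative controls. Detection used Alexa488 anti-GST antibody with scanning at 488 nm.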

Row | Sequence | gcPBM binding intensity (ln)
1 | ACAAGATAATAGAGAAGTACTAATAAACATACACAA [XGTACX_site6617] | 6.9
2 | AATATATATATTAGAGTGCACATAATTATTTGCTAA | 8.88
3 | AGCCATATCTTTTTTGCACACACTACAATAAAACAA [CACACA_site1650] | 10.1
4 | TAATTATTACACGGTATTATATATAATATGTTAAAA [GTGCAC_negctrl_site134] | 6.6
5 | TATTTTTCCCTATGCACACACACCGTATATATAATA [CACACA_site4758] | 10.1
6 | TAGTTGCACATGTATACACACAAAAAATATTTTATG [CACACA_site475] | 10.4
7 | AAAAAAATAGTCTTCTTGCACTTTTTAATTTATTTT | 6.7
8 | TAAGGAAAAAATTATAGTACATAATAAATGTATATA [XGTACX_site8328] | 6.15
9 | TATATAGGTATCATTACACACATGTATACTTATTTG [CACACA_site7864] | 6.47
10 | TATATATTTATTAAATGTACATAACAAAAATGGTAT [XGTACX_site3577] | 7.05
11 | GTAAATATGTTTATTAGTACACATATGAAAATAAAT [XGTACX_site5820] | 6.42
12 | GTTTATGTTAAACCATGTACTTAATATTTTATTCTT [XGTACX_site3761] | 6.29
13 | TTTAATTTTCGGTGTGCACACAACTATGAGTTTTTA [CACACA_site3034] | 11.2
14 | AAGAAAGGTTAAACATGTACATAAATATTTTACATA [XGTACX_site5024] | 6.28
15 | TATCATTGTTCATGCTTGCACTTTTGTTACTGTTCC [GTGCAC_site9425] | 6.75
16 | TATTCTTACAAAAGTAGTACAATCATTCATATTTTT [XGTACX_site631] | 6.42
17 | ATTTCTACTAAAAATACACACGATGATACAACGAAG [CACACA_site1755] | 6.85
18 | TATGTTTTTACATATTGTACATATTCTTGTAATACG [XGTACX_site1179] | 6.29
19 | CTATATTATTTTTCTTGTACGTAGGAAATATAGCTA [XGTACX_site6176] | 6.45
20 | TGAATGCTTTTATGCACACGTACAAAAATATTATAT [CACACA_site2668] | 10.4
21 | AAAATTAAACTCACACCACACACAAAAAAAAAAAAA [CACACA_site8131] | 6.32
22 | AAAAAAAAATACAAAATAGCAATAAATACACAAACG [GTGCAC_negctrl_site707] | 7.12
23 | AAATTTATATATAGTTGTACAAAAATATGTTTCGTA [XGTACX_site4801] | 6.62
24 | GAAAAGCAGATAAATGTGCACATATATGTTTGTATA | 10.8
25 | TATTATATGTATTGCACACCTTCAACAACTACTTCT [CACACA_site655] | 10.6
26 | TTATGTAGTATAATGAGTACTAAATATAGATATGTT [XGTACX_site6335] | 6.56

Row | Sequence | gcPBM binding intensity (ln)
27 | CAAATAGCTAGCTGTGCACACAAACATATTTTCCAA [CACACA_site879] | 11
28 | AAAGTAAATTTAAGCACACACAACGAATTTTTATAC [CACACA_site1959] | 6.84
29 | AGCACGCACAGACACACACACATATTTATATTTATA [CACACA_site6291] | 7.62
30 | TGTGCACATAATTAGTGTACATTTTTTATTTAGACA [XGTACX_site317] | 10.1
31 | ATATATATATGTAATAGTACATATGATAGTTTGTCA [XGTACX_site1545] | 8.51
32 | TTTAATTATTAAATGGTGCACTTGAAATATAAAAAT | 10.1
33 | AATAAATGGAAAAGGTGTACACAAAAAAAAGGGAAA [XGTACX_site4956] | 7.54
34 | ATTGAATATGTAAATGCACACCAAAAAAAAAAAAAA [CACACA_site9189] | 9.61
35 | TATATATATATATGTACACACATCAATCATATTAAC [CACACA_site1946] | 9.26
36 | TATTCATGCATATACACACACATATATTTATATTTT [CACACA_site7786] | 7.08
37 | TGTAATAATTATTGCACGCACACAAAAACCTATAGA [CACACA_site2932] | 10.2
38 | TAATATAATATATGCACACAAATATGTATTTATGTG [CACACA_site5210] | 10.1
39 | GTTAACAAATAATGCACACAAATGGATAAAATTATA [CACACA_site3725] | 9.97
40 | TTTCTATAATATATATGTACATATATAATATGTCGT [XGTACX_site3676] | 6.58
41 | GGAATATATATACATACACACATATATATATATATA [CACACA_site1666] | 9.32
42 | ATATTTATTTATATTACACACATGTGCAATTAAACT [CACACA_site6928] | 10.7
43 | TTTAATTTGATAGACACATGCACACGTGCAATACTT [TGCATGCA_site777] | 10.9
44 | TTTTATGTTCTTAATGCACACTTATAAGTATCTTAT [CACACA_site4895] | 10.6
45 | TTTTTTTCTTCTTTTCTCTTAAAAATATTGAATATT [CACACA_negctrl_site1762] | 6.28
46 | AATATAATATAATGCACACATAAAAAAAAAATCAAA [CACACA_site122] | 11
47 | TAACTTAATATTAATGCACACAATTTATATATATAT [CACACA_site3903] | 10.4
48 | TTTTGAAGTAATACATGTACTTAAATTACTAAAAAA [XGTACX_site1955] | 6.04
49 | TATATGCCTATAAGAAGTACTGTGTAATGTAATATA [XGTACX_site8089] | 6.67
50 | TTATATATTTATAAATGTACGTATAAGAATTTAATT [XGTACX_site8541] | 6.68
51 | TGTATTAAATTTTGAACACACAAAATAAAACATATA [CACACA_site1672] | 6.54
52 | TATTTTTTCCTTTGTTTTTTAAACTATCTTAACTAA [XGTACX_negctrl_site519] | 6.37
